# D2 ag-1: D2 dopamine receptor (human) agonism; HEK293 T-REx D2 cells, calcium flux agonist mode; AID 485358; activation, % at 2 µM; 340,000 tested, 0.53% active;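 active means activation over 3 SD above normal in the single-dose calcium agonist read, cut at about 30% in these data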
#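 Agonism scored from kinetic calcium signal (1 read/sec, 180 s) following compound pin transfer, after a 10 s baseline. Cells: HEK293 Trex line expressing inducible D2 receptor coupled to calcium, dye-loaded after overnight culture at 30 C.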
# D2 PAM-1: positively modulates the human D2 dopamine receptor allosterically. P14416. 340,000 tested, 0.34% active. AID 485347. HEK293 T-REx D2, calcium flux, EC20 dopamine potentiation. potentiation, % at 10 µM;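 active means potentiation over 3 SD above the plate norm, cut at about 30% in these data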
#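 Using a no-wash calcium dye in inducible, force-coupled HEK293 Trex cells expressing D2, we tracked fluorescence each second for 180 s after compound, then for 180 s after EC20 dopamine to detect augmented signalling.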
# D2 ag-2: activates the human D2 dopamine receptor. 360,000 tested, 0.084% active. activation, % (test concentration not listed). P14416. DiscoveRx PathHunter D2 beta-arrestin, luminescence, 90 min; 100% = 57 uM dopamine signal. AID 624465; in the data active means activation above about 40%; inconclusive means between about 15% and that limit
#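 DiscoveRx PathHunter D2 beta-arrestin cells (2,100/well) attached overnight, then compound-stimulated 90 min at 37 C in HBSS/10 mM HEPES/0.1% Tween-20 buffer; beta-galactosidase complementation read by luminescence after 1 h at ambient temperature. Dopamine 57 uM final (EC100) as control.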
# D2 antagonist: antagonizes the human D2 dopamine receptor | AID 485344 | inhibition, % at 10 µM | P14416 | HEK293 TREx D2 cells, calcium flux, dopamine EC80 | 340,000 tested, 2% active; in the data active means inhibition above about 30%; inactive means below that, where a call was filed
#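 Measurement of antagonist activity uses fluorescent calcium dye in inducible HEK293 T-REx D2 cells: 10 s baseline, compound addition with 180 s read, EC80 dopamine addition with a further 180 s read.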
# D2 PAM-2: potentiates the human D2 dopamine receptor allosterically | P14416 | DiscoveRx D2 beta-arrestin cells, luminescence, 90 min; 100% = 57 uM dopamine signal | potentiation, % (concentration not given with the values) | 360,000 tested, 0.23% active | AID 624464; in the data active means potentiation above about 50%; inconclusive means mostly about 30% to 49%
#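 PathHunter beta-arrestin assay in DiscoveRx D2 cells. Compounds were added with an EC20 of dopamine (50 nM final) for 90 min at 37 deg C. Luminescence was read 1 h after detection reagent, with 57 uM dopamine as the EC100 control.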
# D3 arrestin ag: activates human D3 dopamine receptor beta-arrestin recruitment | DiscoveRx D3 beta-arrestin cells, luminescence, 90 min | Potency, µM (top dose mostly 76.9 µM), hits mostly activators | shares compounds with D2 ag-1 | 2,300 tested, 4% active | AID 720506; further: nearly all actives have a fitted effect of over 70% in size
# Target sequence (P35462 whole entry, looked up): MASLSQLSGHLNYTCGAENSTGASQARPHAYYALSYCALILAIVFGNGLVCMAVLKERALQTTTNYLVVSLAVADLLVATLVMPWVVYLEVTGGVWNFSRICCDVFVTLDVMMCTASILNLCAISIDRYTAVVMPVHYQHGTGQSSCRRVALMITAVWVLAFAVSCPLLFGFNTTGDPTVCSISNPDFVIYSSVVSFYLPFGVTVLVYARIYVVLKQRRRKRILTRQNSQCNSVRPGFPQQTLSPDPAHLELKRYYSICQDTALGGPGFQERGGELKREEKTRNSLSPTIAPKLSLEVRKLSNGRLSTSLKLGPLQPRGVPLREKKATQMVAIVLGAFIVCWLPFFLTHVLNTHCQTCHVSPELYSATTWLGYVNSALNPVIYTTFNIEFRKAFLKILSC
# D2 ag-3: activates human D2 dopamine receptor in D3 counterscreen; shares compounds with D2 ag-1; 2,300 tested, 5.9% active; DiscoveRx PathHunter D2 beta-arrestin, luminescence, 90 min; response scale: percent relative to full dopamine signal; Potency, µM (doses to about 76.9 µM), actives largely listed as activators; further: nearly all actives have a fitted effect of over 70% in size
# A number is an active result; 0 = inactive; ? = inconclusive; - = not tested or not shown. The list is not random: actives were taken first. Their share in the collection is about 2.4%. Unless noted, the call rests on the fitted dose curve; in most records, active means well fitted activation curve with a large enough effect; inconclusive means small, poorly fitted or top-dose-only effect; inactive means flat fitted curve, though single readings scatter.
SMILES,D2 ag-1,D2 PAM-1,D2 ag-2,D2 antagonist,D2 PAM-2,D3 arrestin ag,D2 ag-3
CCCC(C)NC(=O)c1cc(S(=O)(=O)N2CCCCCC2)ccc1OC (stereo unspecified),0,0,0,0,0,0,0
Cc1ccc(C(C)C)c(OCCCNCc2cccnc2)c1,0,0,0,0,0,-,-
CCOC(=O)C1CCN(CC(=O)Nc2c(C(=O)OC)[nH]c3cccc(C)c23)CC1,0,0,0,0,0,0,0
O=C(Cc1csc2nc(-c3ccc(F)cc3)cn12)NCc1ccccc1,0,0,-,-,-,-,-
Cc1onc(-c2ccccc2)c1C(=O)NNC(=S)NC(=O)/C=C/c1ccccc1,31,0,0,0,0,0,0
CN(C(=O)c1ccccc1C(=O)OCC(=O)c1ccc(F)cc1)c1ccccc1,0,0,0,0,0,0,0
COc1ccc(CCNC(=O)COC(=O)CCC(=O)c2cccs2)cc1OC,-,-,0,-,0,-,-
Cc1cc(=O)[nH]c2c(C)cc(S(=O)(=O)NCc3ccccc3)cc12,36.3,0,0,0,0,0,0
COc1ccc(-c2ccc(SCC(=O)N3CCCC3)nn2)cc1OC,0,0,0,0,0,0,0
CC[n+]1c(-c2ccc(C)cc2)csc1Nc1c(C)n(C)n(-c2ccccc2)c1=O,66,0,0,52,0,0,0
CCOc1cc(CN2CCN(c3ncccn3)CC2)ccc1OC,78,0,?,77,0,0,?
O=C(NCCN1CCN(c2ccccc2)CC1)Nc1ccc(Cl)cc1,75.3,0,0,82.2,0,0,?
Fc1ccc(CN2CCN(c3ncccn3)CC2)c(F)c1,95,0,60,79,0,?,16µM
Cc1cc(NC(=O)CCC(=O)N(c2ccc(F)cc2)C(C(=O)NC2CCCC2)c2ccc(C)o2)no1 (stereo unspecified),0,0,0,0,0,-,-
Cc1ccsc1C(=O)NNC(=O)c1ccncc1,0,0,0,0,0,0,0
COc1ccc(OC)c(NC(=O)c2c(NCc3ccc(OC)c(OC)c3)sc3c2CCC(C)C3)c1 (stereo unspecified),0,0,-,-,-,-,-
O=C(c1c(F)cccc1F)N1CCN(CCOc2ccccc2)CC1,60,0,0,0,0,?,0
Cc1ccc(NC(=O)CCCCCN2C(=O)c3ccccc3C2=O)nc1,0,0,0,0,0,-,-
Cc1nn(-c2ccccc2)c(C)c1/C=C/C(=O)OC(C)C(=O)Nc1ncc(Cl)cc1Cl (stereo unspecified),30,0,0,0,0,0,0
Cc1nn(Cc2ccc(Cl)c(Cl)c2)c(C)c1NC(=O)c1noc2c1CCc1ccccc1-2,0,0,-,-,-,-,-
O=[N+]([O-])c1cc(Br)c2nsnc2c1N1CCOCC1,0,0,0,0,0,0,0
CC(CCc1ccc(O)cc1)NCc1ccc(Br)cc1 (stereo unspecified),39,0,0,32,0,?,0
Cc1ccc(NC2CCCN(C(=O)CCC3=NNC(=O)CC3)C2)cc1C (stereo unspecified),0,0,0,0,0,-,-
CC[C@H](C)[C@H](NC(N)=O)C(=O)NCCc1ccc(OC)cc1,0,0,0,0,0,-,-
CCOc1ccc(-n2c(SCC(=O)N3CCCCCC3)nc3c([nH]c4ccccc43)c2=O)cc1,0,0,-,-,-,-,-
O=C(CCC1CCCC1)NNC(=O)c1ccc(F)cc1,0,0,0,0,0,0,0
Cc1oc(-c2cccc(Cl)c2)nc1CS(=O)(=O)CC(=O)NC(C)CCc1ccccc1 (stereo unspecified),0,0,-,-,-,-,-
